{"source": "ChEMBL document CHEMBL1961873", "about": "“Compounds: GSK PKIS; Assays: Nanosyn kinase panel” (2012)", "key": {"[1]": {"target": "Sphingosine kinase 1 (Homo sapiens) (UniProt Q9NYA1)", "sequence (Q9NYA1 whole entry)": "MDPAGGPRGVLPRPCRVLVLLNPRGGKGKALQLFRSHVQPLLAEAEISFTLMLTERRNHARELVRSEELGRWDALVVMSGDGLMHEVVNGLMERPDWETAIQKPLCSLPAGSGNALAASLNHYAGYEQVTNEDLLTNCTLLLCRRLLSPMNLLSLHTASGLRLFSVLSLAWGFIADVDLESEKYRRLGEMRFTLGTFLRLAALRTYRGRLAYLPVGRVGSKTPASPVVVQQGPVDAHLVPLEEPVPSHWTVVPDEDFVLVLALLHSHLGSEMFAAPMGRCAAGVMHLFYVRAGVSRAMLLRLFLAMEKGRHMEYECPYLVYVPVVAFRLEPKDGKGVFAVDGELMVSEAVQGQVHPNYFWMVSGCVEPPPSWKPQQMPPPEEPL", "settings": "at 1 µM"}, "[2]": {"target": "T1, Sphingosine kinase 2 (Homo sapiens) (UniProt Q9NRA0)", "T1 sequence (whole entry)": "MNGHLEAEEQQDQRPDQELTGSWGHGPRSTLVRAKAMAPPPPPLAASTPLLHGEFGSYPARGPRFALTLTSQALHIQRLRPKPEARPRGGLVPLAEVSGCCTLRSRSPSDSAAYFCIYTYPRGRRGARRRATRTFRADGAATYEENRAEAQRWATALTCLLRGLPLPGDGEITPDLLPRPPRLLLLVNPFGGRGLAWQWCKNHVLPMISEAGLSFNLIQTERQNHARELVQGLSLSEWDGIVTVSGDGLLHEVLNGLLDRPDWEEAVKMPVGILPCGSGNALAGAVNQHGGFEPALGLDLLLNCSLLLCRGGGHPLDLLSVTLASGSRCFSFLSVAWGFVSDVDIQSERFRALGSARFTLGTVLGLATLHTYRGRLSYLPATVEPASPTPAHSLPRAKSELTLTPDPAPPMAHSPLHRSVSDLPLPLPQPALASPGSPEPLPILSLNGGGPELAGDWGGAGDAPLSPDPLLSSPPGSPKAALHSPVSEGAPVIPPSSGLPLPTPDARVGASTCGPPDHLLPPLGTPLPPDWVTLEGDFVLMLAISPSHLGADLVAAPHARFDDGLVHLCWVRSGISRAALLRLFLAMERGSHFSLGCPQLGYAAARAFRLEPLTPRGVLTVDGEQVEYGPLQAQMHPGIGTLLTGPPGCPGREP", "settings": "at 0.1 µM"}, "[3]": {"target": "T1, Sphingosine kinase 2 (Homo sapiens)", "settings": "at 1 µM"}, "[4]": {"target": "Casein kinase II subunit alpha (Homo sapiens) (UniProt P68400)", "sequence (P68400 whole entry, looked up)": "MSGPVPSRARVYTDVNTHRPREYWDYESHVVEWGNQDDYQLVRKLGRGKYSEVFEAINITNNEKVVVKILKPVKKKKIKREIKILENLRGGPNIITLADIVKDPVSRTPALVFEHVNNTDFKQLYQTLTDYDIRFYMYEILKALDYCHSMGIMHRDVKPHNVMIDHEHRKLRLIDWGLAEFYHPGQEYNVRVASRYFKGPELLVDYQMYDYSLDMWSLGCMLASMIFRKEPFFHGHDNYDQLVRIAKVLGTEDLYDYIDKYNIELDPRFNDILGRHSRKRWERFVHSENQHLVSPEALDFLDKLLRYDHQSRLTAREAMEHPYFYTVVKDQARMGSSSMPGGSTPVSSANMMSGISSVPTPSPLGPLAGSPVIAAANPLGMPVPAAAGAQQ", "settings": "at 0.1 µM"}, "[5]": {"target": "Casein kinase II subunit alpha (Homo sapiens) (UniProt P68400)", "settings": "at 1 µM"}, "[6]": {"target": "T2, Inhibitor of nuclear factor kappa-B kinase subunit alpha (Homo sapiens) (UniProt O15111)", "T2 sequence (whole entry)": "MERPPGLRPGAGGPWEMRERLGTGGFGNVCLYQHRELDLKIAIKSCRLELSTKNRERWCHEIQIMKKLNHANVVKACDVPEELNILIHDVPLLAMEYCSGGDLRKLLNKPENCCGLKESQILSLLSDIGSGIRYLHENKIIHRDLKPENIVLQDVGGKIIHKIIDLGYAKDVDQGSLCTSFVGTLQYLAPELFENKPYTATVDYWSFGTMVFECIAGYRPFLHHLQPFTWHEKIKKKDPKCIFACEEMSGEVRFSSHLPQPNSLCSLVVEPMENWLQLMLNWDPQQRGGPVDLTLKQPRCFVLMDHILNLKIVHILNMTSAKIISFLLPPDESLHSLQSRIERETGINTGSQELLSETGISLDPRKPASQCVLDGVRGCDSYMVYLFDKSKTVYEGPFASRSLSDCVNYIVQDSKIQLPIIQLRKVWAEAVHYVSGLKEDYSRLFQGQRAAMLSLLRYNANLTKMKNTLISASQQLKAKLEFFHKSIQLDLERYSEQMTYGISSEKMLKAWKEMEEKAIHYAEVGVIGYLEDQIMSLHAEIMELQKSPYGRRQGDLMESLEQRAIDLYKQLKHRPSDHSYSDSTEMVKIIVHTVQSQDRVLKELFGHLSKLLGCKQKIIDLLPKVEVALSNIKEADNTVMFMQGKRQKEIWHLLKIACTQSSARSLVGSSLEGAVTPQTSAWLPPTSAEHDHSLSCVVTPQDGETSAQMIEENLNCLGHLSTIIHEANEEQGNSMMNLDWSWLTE", "settings": "at 0.1 µM"}, "[7]": {"target": "T2, Inhibitor of nuclear factor kappa-B kinase subunit alpha (Homo sapiens)", "settings": "at 1 µM"}, "[8]": {"target": "T3, Inhibitor of nuclear factor kappa-B kinase subunit beta (Homo sapiens) (UniProt O14920)", "T3 sequence (whole entry)": "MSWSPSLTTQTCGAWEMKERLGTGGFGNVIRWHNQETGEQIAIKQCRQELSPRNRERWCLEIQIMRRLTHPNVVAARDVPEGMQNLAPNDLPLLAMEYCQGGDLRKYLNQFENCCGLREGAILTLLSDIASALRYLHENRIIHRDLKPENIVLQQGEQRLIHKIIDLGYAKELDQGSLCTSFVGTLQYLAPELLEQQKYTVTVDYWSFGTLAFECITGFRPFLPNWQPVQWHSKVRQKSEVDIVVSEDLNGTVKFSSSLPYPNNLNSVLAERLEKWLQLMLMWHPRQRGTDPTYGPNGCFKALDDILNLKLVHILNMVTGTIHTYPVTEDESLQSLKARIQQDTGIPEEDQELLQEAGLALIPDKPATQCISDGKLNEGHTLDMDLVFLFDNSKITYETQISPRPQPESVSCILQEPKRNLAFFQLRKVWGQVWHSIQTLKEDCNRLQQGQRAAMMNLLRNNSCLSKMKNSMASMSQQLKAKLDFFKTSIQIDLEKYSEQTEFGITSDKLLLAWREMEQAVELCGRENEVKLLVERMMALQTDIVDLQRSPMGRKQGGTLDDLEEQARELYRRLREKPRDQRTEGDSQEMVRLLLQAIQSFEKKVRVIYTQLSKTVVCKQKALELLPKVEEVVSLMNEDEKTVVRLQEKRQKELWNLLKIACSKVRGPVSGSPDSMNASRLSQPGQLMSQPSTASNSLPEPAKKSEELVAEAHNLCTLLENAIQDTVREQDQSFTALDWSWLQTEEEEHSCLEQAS", "settings": "at 0.1 µM"}, "[9]": {"target": "T3, Inhibitor of nuclear factor kappa-B kinase subunit beta (Homo sapiens)", "settings": "at 1 µM"}, "[10]": {"target": "T4, Inhibitor of nuclear factor kappa-B kinase subunit epsilon (Homo sapiens) (UniProt Q14164)", "T4 sequence (whole entry)": "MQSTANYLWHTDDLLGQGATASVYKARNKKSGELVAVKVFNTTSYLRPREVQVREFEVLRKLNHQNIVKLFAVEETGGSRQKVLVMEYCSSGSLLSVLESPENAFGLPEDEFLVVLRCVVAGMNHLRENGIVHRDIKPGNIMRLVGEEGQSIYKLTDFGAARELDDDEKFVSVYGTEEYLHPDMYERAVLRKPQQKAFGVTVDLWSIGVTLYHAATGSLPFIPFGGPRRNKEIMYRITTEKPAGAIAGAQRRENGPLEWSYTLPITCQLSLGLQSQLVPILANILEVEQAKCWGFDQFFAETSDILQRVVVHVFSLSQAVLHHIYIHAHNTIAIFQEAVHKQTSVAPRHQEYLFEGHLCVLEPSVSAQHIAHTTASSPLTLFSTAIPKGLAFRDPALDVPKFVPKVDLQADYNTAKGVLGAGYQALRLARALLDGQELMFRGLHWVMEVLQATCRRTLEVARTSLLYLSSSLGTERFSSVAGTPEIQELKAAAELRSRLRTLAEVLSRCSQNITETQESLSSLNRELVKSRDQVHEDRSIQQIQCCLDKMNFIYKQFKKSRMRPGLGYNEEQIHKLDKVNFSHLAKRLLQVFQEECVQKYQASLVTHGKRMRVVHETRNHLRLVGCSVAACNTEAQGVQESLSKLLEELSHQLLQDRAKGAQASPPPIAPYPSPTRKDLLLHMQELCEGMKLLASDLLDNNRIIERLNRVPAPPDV", "settings": "at 0.1 µM"}}, "data": [{"smiles": "CN1CCC(C(=O)Nc2n[nH]c3nnc(-c4ccccc4)cc23)CC1", "values": [{"measurement": "inhibition", "setting": "[1]", "value": -3.46, "unit": "%"}, {"measurement": "inhibition", "setting": "[2]", "value": -0.94, "unit": "%"}, {"measurement": "inhibition", "setting": "[3]", "value": -2.16, "unit": "%"}, {"measurement": "inhibition", "setting": "[4]", "value": 6.73, "unit": "%"}, {"measurement": "inhibition", "setting": "[5]", "value": 12.2, "unit": "%"}, {"measurement": "inhibition", "setting": "[6]", "value": 6.86, "unit": "%"}, {"measurement": "inhibition", "setting": "[7]", "value": 1.13, "unit": "%"}, {"measurement": "inhibition", "setting": "[8]", "value": 11.4, "unit": "%"}, {"measurement": "inhibition", "setting": "[9]", "value": 12.4, "unit": "%"}, {"measurement": "inhibition", "setting": "[10]", "value": 7.37, "unit": "%"}]}]}
